The values below come from PubChem BioAssay (NCATS).

Values joined by “and” are separate entries in the source; they are usually repeats but may differ in a detail not shown here. Equal entries are not always repeated. Inconclusive results are not listed. Active and inactive are the calls of the source. Unless noted, calls come from the whole dose curve; as a rule, active = well fitted curve in the direction sought with a large enough effect; inconclusive = small, poorly fitted or top-dose-only effect, or another doubt; inactive = no such curve, though single readings can be large; an effect the other way counts as inactive or inconclusive.

Experiment [1] can be described thus: qHTS Assay for Identifying Gametocytocidal Compounds (AID 743244).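 For max response: % is set by controls: 0 for no effect and ±100 for the full control effect; actives lower the fluorescent signal which means gametocytes are killed.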 Note: potency is the fitted concentration of half-maximal effect. Conditions: P. falciparum 3D7 stage III-V gametocytes, alamarBlue, 72 h; max response: stronger effect = lower value. The gist of the method: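 P. falciparum 3D7 stage III–V gametocytes (20,000 cells/well) were exposed to compounds for 72 h at 37 °C, 5% CO2. AlamarBlue was then added for 24 h; decreased resorufin fluorescence (Ex 525/Em 598 nm) indicated loss of viability.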
In general terms: Quantitative high-throughput screening tests each substance at several concentrations.

A short description of experiment [2]: qHTS assay to identify small molecule inhibitors of chordoma cells - UCH-1 (AID 1259355). Note: nearly all actives have a fitted effect of over 55% in size. Note: potency is the fitted concentration of half-maximal effect. Particulars: UCH-1 chordoma viability, CellTiter-Glo, 48 h, combination, with auranofin plus four topoisomerase inhibitors; series mostly up to 46.1 µM. The gist of the method: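 Luminescent ATP read-out (CellTiter-Glo, 30min at room temperature) measured viability of UCH-1 cells exposed for 48hr to test drugs at 15 concentrations, co-dosed with a five-agent combination of auranofin, camptothecin, doxorubicin, rubitecan and topotecan.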

Experiment [3] is described as follows: qHTS assay to identify small molecule inhibitors of chordoma cells - UCH-2 (AID 1259356). Note: potency is the fitted concentration of half-maximal effect. Conditions: UCH-2 chordoma viability, CellTiter-Glo ATP luminescence, 48 h; series mostly up to 46.1 µM.
The nature of experiment [4]: qHTS profiling for inhibitors of Plasmodium falciparum (3D7) proliferation (AID 743322).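 Note: infected erythrocytes exposed to compound for 72 h before lysis; 100% = DMSO vehicle wells and 0% = 0.29 µM artemisinin.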 Conditions: P. falciparum 3D7 proliferation; at 28.7 µM (top of the series) unless noted. The procedure, abridged: (§1)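 Erythrocytes infected with P. falciparum (0.3% parasitemia, 2.5% hematocrit) incubated with compounds 72 h at 37 C, 5% CO2. Lysis with saponin/Triton buffer containing SYBR Green I, overnight at room temperature in the dark; DNA fluorescence (485/535 nm) normalised to 0.29 uM artemisinin and DMSO.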

A short description of experiment [5]: qHTS profiling for inhibitors of Plasmodium falciparum (DD2) proliferation (AID 743323; call rule not given here). Conditions: lower = more inhibition; at 28.7 µM (top of the series) unless noted. The procedure, abridged: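 Parasite proliferation measured via DNA-dye fluorescence, as uninfected erythrocytes lack DNA. Cultures at 0.3% parasitemia and 2.5% hematocrit incubated 72 h with compound; signal scaled between vehicle and 0.29 uM artemisinin wells.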

Experiment [6] in a line: qHTS profiling for inhibitors of Plasmodium falciparum (HB3) proliferation (AID 743324).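 Note: 100% = DMSO vehicle wells and 0% = artemisinin-treated control wells.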 Conditions: Plasmodium falciparum HB3 blood-stage proliferation; at 28.7 µM (top of the series) unless noted. The procedure, abridged: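 P. falciparum HB3 grown in erythrocytes (0.3% parasitemia, 2.5% hematocrit final) with compound for 72 h at 37 C, 5% CO2. Parasite DNA detected by SYBR Green after saponin/triton lysis overnight; normalized to 0.29 uM artemisinin and DMSO.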

The nature of experiment [7]: qHTS profiling of the MIPE4 collection as inhibitors of Plasmodium falciparum (3D7) proliferation (AID 743344; call rule not given here). Particulars: P. falciparum 3D7 in erythrocytes, SYBR Green DNA fluorescence, 72 h; at 28.5 µM (top of the series) unless noted. The procedure, abridged: as §1
A short description of experiment [8]: qHTS profiling of the MIPE4 collection as inhibitors of Plasmodium falciparum (DD2) proliferation (AID 743345; call rule not given here). Conditions: P. falciparum Dd2 in erythrocytes, SYBR Green DNA, 72 h; at 28.5 µM (top of the series) unless noted. The gist of the method: as §1
Experiment [9] can be described thus: qHTS profiling of the MIPE4 collection as inhibitors of Plasmodium falciparum (DD2) proliferation (Rep 2) (AID 743346; call rule not given here). Conditions: P. falciparum Dd2 in erythrocytes, SYBR Green DNA, 72 h; at 28.5 µM (top of the series) unless noted. The procedure, abridged:
as §1

The nature of experiment [10]: qHTS profiling of the MIPE4 collection as inhibitors of Plasmodium falciparum (HB3) proliferation (AID 743347; call rule not given here;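 note: plate controls were DMSO vehicle wells for no effect and artemisinin wells for full effect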). Conditions: P. falciparum HB3 in erythrocytes, SYBR Green DNA, 72 h; at 28.5 µM (top of the series) unless noted. The procedure, abridged:
as §1

Experiment [11] in a line: P-glycoprotein substrates identified in KB-3-1 adenocarcinoma cell line, qHTS therapeutic library screen (AID 1346986). Note: nearly all actives have a fitted effect of over 60% in size. Particulars: KB-3-1 parental cells viability, CellTiter-Glo, 72 h; series mostly up to 44.5 µM. The gist of the method: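 KB-3-1 parental cells and P-gp-overexpressing KB-8-5-11 (colchicine omitted during assay) plated at 500 cells/well, dosed in dose-response, incubated 72 h at 37 degree C. CellTiter-Glo luminescence read; KB-8-5-11 also tested with tariquidar.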

The nature of experiment [12]: qHTS assay for cell viability of HEK293 cells (AID 743288). Note: % is set by controls: 0 for no effect and ±100 for the full control effect; nearly all actives have a fitted effect of over 50% in size. Conditions: ATP luminescence (CellTiter-Glo), 18 h, stronger effect = lower value. The gist of the method: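 Parental HEK293 cells were seeded at 2,000 cells/well, rested at least 5 h at 37 C, then exposed to compounds in DMSO for 18 h at 37 C. Viability was read as ATP-dependent luciferase luminescence after 30 min at room temperature.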

A short description of experiment [13]: qHTS assay for cell viability of the p53RE-bla HCT-116 cell line (AID 743292). Note: % is set by controls: 0 for no effect and ±100 for the full control effect; nearly all actives have a fitted effect of over 55% in size. Conditions: p53RE-bla HCT-116 viability, ATP luminescence, 16 h; series mostly up to 95 µM. The procedure, abridged: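 After plating at 4,000 cells per well and a 5 h rest at 37 C, HCT-116 cells carrying p53RE-bla received test chemicals in DMSO. Sixteen hours later at 37 C, CellTiter-Glo was added and luminescence recorded following 30 min at room temperature.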

As to `CCOc1ccc(N=Nc2ccc(N)cc2N)cc1`, the max response in experiment [1] is 4.91% (inactive). Further, the Potency result in experiment [2] and in experiment [3] was “inactive” each time.

Turning to `CC[C@@]1(O)C(=O)OCc2c1cc1n(c2=O)Cc2cc3c([N+](=O)[O-])cccc3nc2-1`, the max response in [1] was 2.02% (inactive). The Potency in [2] is 0.794 µM (active).

In the case of `CCNC(=O)[C@@H]1CCCN1C(=O)[C@H](CCCN=C(N)N)NC(=O)[C@H](CC(C)C)NC(=O)[C@@H](Cc1c[nH]c2ccccc12)NC(=O)[C@H](Cc1ccc(O)cc1)NC(=O)[C@H](CO)NC(=O)[C@H](Cc1c[nH]c2ccccc12)NC(=O)[C@H](Cc1cnc[nH]1)NC(=O)[C@@H]1CCC(=O)N1`, the Potency is 6.31 µM (active) in experiment [1], 31.6 µM (active) in experiment [2] and 18.3 µM (active) in [3].

In the case of `C[C@@H]1CCC2[C@@H](C)[C@@H](O)O[C@@H]3O[C@@]4(C)CC[C@@H]1[C@@]23OO4` (stereo partly drawn), the Potency in experiment [1] is 0.0469 µM (active). Besides, the remaining parasite growth % (stronger effect = lower value) in experiment [4] is -0.537%. In addition, the activity, percent of control in [5] was -0.207%. Besides, the remaining proliferation (% of control), lower = more inhibition in experiment [6] is -0.144%. The parasite growth, % of DMSO control in [7] was 5.03%. For the same compound, the parasite growth remaining, % of DMSO control (lower = more inhibition) in experiment [8] stood at 6.44%. Further, the parasite growth, % of control (lower = inhibition) in experiment [9] worked out at 10.6%. In addition, the growth, % of control in [10] is 6.11%. The Potency result in [2] and in [3] was “inactive” in each case.

For `COc1ccc2c3c1O[C@H]1C[C@@H](O)C=C[C@@]31CCN(C)C2`, the Potency entry in experiment [2] and in experiment [11] was “inactive” in each case.

For the compound `O=C(O)CN(CCN(CC(=O)O)CC(=O)O)CC(=O)O`, in experiment [12], the max response was -9.23% (inactive) and -6.76% (inactive). Besides, in [13], the compound was classed as inactive. The Potency result in experiment [2] and in experiment [3] was “inactive” each time.

On to `CC(NNC(=O)c1ccccc1)c1ccccc1` (stereo not drawn), for which the max response in experiment [1] is -2.82% (inactive). The Potency entry in experiment [2] and in experiment [3] was “inactive” in each case.

On to `Cc1ccccc1`, for which the max response is 2.65% (inactive) in experiment [1]; 1.99% (inactive) and 6.48% (inactive) in [12]. Besides, the result in [13] was inactive. The Potency result in experiment [2] and in experiment [3] was “inactive” throughout.

In the case of `CC(C)(C)NC(=O)[C@@H]1C[C@@H]2CCCC[C@@H]2CN1C[C@@H](O)[C@H](Cc1ccccc1)NC(=O)[C@H](CC(N)=O)NC(=O)c1ccc2ccccc2n1`, the Potency in experiment [1] was 10 µM (active). For the same compound, the max response in [12] was -26% (inactive). Also, the Potency result in [2] and in [3] was “inactive” each time.

Consider `O=C(Nc1ccc(Br)cc1)c1cc(Br)c(Br)s1`, for which the max response in [1] is 1.98% (inactive). Besides, the Potency entry in experiment [2] and in experiment [3] was “inactive” in each case.

Turning to `Cc1cn([C@H]2C[C@H](O)[C@@H](CO)O2)c(=O)[nH]c1=O`, the max response in [1] was 5.37% (inactive). In addition, the Potency entry in experiment [2] and in experiment [3] was “inactive” in each case.

For `CC1(C)S[C@@H]2[C@H](NC(=O)C(N)c3ccccc3)C(=O)N2[C@H]1C(=O)OC1OC(=O)c2ccccc21` (stereo partly drawn), in experiment [1], the max response was 16.4% (inactive). Moreover, the Potency result in experiment [2] and in [3] was “inactive” throughout.

On to `CC(C)(C)C1(O)CCN2CC3c4ccccc4CCc4cccc(c43)C2C1` (stereo not drawn), for which the max response in [1] is 10.9% (inactive). The Potency result in experiment [2] and in [3] was “inactive” throughout.

As for `Nc1ncnc2c1ncn2[C@@H]1O[C@H](COP(=O)(O)OP(=O)(O)OP(=O)(O)O)[C@@H](O)[C@H]1O`, in experiment [1], the max response is -2.1% (inactive). Further, the Potency entry in experiment [2] and in experiment [3] was “inactive” in each case.

In the case of `CO[C@@H]1[C@@H](O[C@@H]2O[C@H](C)[C@@H](O[C@H]3C[C@@](C)(O)[C@@H](O)[C@H](C)O3)[C@H](N(C)C)[C@H]2O)[C@@H](CC=O)C[C@@H](C)[C@@H](O[C@@H]2CC[C@H](N(C)C)[C@@H](C)O2)/C=C/C=C/C[C@@H](C)OC(=O)C[C@H]1O`, the max response in experiment [1] is 23.5% (inactive). For the same compound, the Potency result in [2] and in [3] was “inactive” each time.

For the compound `CN1C(=O)CN2CCc3ccccc3C2c2cc(Cl)ccc21` (stereo not drawn), the max response in [1] is 0.102% (inactive). The Potency result in experiment [2] and in [3] was “inactive” in each case.

On to `CC1(C)S[C@@H]2[C@H](NC(=O)[C@@H](NC(=O)N3CCNC3=O)c3ccccc3)C(=O)N2[C@H]1C(=O)O`, for which, in [1], the max response is 5.13% (inactive). In addition, the Potency result in experiment [2] and in experiment [3] was “inactive” each time.

Regarding `CC[N+](CC)(CC)CCC(O)(c1ccccc1)C1CCCCC1` (stereo not drawn), in [1], the max response was 4.48% (inactive). Further, the Potency entry in experiment [2] and in experiment [3] was “inactive” throughout.

On to `COC(F)(F)C(Cl)Cl`, for which the max response in [1] was 1.97% (inactive). Moreover, the Potency entry in experiment [2] and in [3] was “inactive” in each case.

As to `Cc1ccccc1OCC(O)CNCCOc1ccc(C(N)=O)cc1` (stereo not drawn), the max response in experiment [1] is 6.36% (inactive). The Potency entry in experiment [2] and in [3] was “inactive” throughout.

With `Cc1cc(C(=O)NNCc2ccccc2)no1`, the max response in [1] is -1.55% (inactive). The Potency result in [2] and in experiment [3] was “inactive” in each case.

Turning to `CCOC(=O)C1=C(C)NC(C)=C(C(=O)OCC)C1c1ccccc1C=CC(=O)OC(C)(C)C`, the parasite growth, % of DMSO control in experiment [7] was 6.3%. Also, in experiment [8], the parasite growth remaining, % of DMSO control (lower = more inhibition) was found to be 7.86%. The compound also had a parasite growth, % of control (lower = inhibition) in [9] of 19.9%. The same compound registered a growth, % of control in experiment [10] of 11.8%. The Potency result in experiment [2] and in experiment [3] was “inactive” throughout.

In the case of `CCCCC(=O)N(Cc1ccc(-c2ccccc2-c2nn[nH]n2)cc1)[C@@H](C(=O)O)C(C)C`, in [1], the max response is -5.58% (inactive). The Potency entry in experiment [2] and in [3] was “inactive” each time.

`CO[C@@H]1[C@@H](O[C@@H]2O[C@H](C)[C@@H](O[C@H]3C[C@@](C)(O)[C@@H](OC(=O)CC(C)C)[C@H](C)O3)[C@H](N(C)C)[C@H]2O)[C@@H](CC=O)C[C@@H](C)C(=O)/C=C/C2OC2C[C@@H](C)OC(=O)C[C@H]1OC(C)=O` (stereo partly drawn): in [1], the Potency was 10 µM (active). For the same compound, in experiment [2], the Potency result is “inactive”.
